Source: PubChem
KDM5B inhibitor = inhibitors of human KDM5B histone demethylase; Q9UGL1; AID 1347165; actives 2.6% (n = 220,000); Potency, µM (doses to about 57.7 µM), most hits filed as inhibitors; KDM5B demethylase, FDH-coupled NADH fluorescence (FDH is formaldehyde dehydrogenase); active means well fitted inhibition curve with a large enough effect; further: 0% is about no effect; nearly all actives have a fitted effect of over 70% in size
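Inhibition is measured as reduced NADH fluorescence generation from FDH coupling to formaldehyde release. Truncated KDM5BΔAP at 200 nM final acts on H3K4me3 peptide (12.5 µM in substrate mix) in pH 7.5 HEPES buffer with Tween-20, 30 min, room temperature.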
* = called active by the depositor; i = inactive. This is one part of a sample in which hits are shown more often than they occur. Potency means the concentration at half of the fitted maximal effect.

SMILES	KDM5B inhibitor
O=C(NCc1ccccc1)N1CCC(Cc2nc(C3CC3)n[nH]2)C1 (centres undefined)	i
Nc1nc(NCc2ccccc2)sc1C(=O)c1ccc(Cl)cc1	i
CCOc1ccc(-c2nc(C#N)c(N3CCN(C(=O)c4cccs4)CC3)o2)cc1	i
COc1cc(C#N)cc(Cl)c1OCc1ccc(C#N)cc1	i
Cc1ccc(-c2cnc(CCC(=O)NCc3ccc(F)c(C)c3)o2)cc1	i
Cc1nn(-c2ncnc3nc[nH]c23)c2c1C(c1ccc(F)cc1Cl)CC(=O)N2 (centres undefined)	i
O=C(c1ccccc1)N1CCCC(c2nc(C3CCOCC3)no2)C1 (centres undefined)	i
CN(C)CCNC(=O)c1nc2nc(-c3ccccc3)c(-c3ccncc3)cc2n1C	22.4µM*
COc1ccc(-c2ccc3c(c2)C(=O)N2CC[C@H](NC(=O)CCC(=O)O)[C@H]2C(=O)N3)cc1	20µM*
CCCc1noc(-c2ccn3c(CNC(=O)c4cc5ccccc5[nH]4)nnc3c2)n1	i
O=C(CSc1ccc2ccccc2n1)NCCc1ccc(Cl)cc1	i
COc1ccccc1-n1cc(-c2ccnc(N3CCCN(C(C)=O)CC3)n2)cn1	31.6µM*
CC(C)(C)C1CCc2c(sc3ncc(NC(=O)c4ccccc4)c(=O)n23)C1 (centres undefined)	i
CN1CCOc2nc(-c3ccc(Oc4ccccc4)cc3)ncc2C1=O	i
CC(NC(=O)C12CC3CC(CC(C3)C1)C2)c1cc2ccccc2o1 (centres undefined)	i
O=C(COc1ccc(F)cc1)Nc1ccc2oc(-c3ccccc3F)nc2c1	i
CCCN1CCC(N(C)C(=O)Nc2ccc(F)cc2)CC1	i
COC(=O)c1ccccc1NC(=O)CSc1nncc2ccccc12	i
COc1ccc(CNc2nc(-c3ccco3)nn2C(=O)CC(C)C)cc1	i
CCOC(=O)c1cc(NC(=O)OC)cc(C(=O)OCC)c1	i
COc1ccc(NC(=O)[C@@H]2C[C@H](c3ccc(F)cc3)N([S+](=O)([O-])C3CC3)C2)cc1OC	i
CN(C)c1ccc(C(=O)N2CCc3cn(C)c4cccc(c34)C2)cc1	i
COc1cccc(Nc2ncc3c(n2)C(C)(C(=O)NCCc2ccccn2)CC3)c1 (centres undefined)	i
CCC(CC)C(=O)Nc1nnc(C2CC(=O)N(c3ccc(Cl)cc3)C2)s1 (centres undefined)	i
COc1cccc2cc(C(=O)Nc3ccccc3OC(F)F)c(=O)oc12	i
SMILES	KDM5B inhibitor
COCCCNc1ncnc2sc3c(c12)CCN(Cc1cccnc1)C3	i
CN(C)CCN(C)C(=O)c1cc(-c2ccccc2F)cc2c1OCCN2Cc1cccnc1	i
O=C(NCC(=O)N(Cc1cccs1)C1(C(=O)NC2CCCC2)CCCCC1)c1ccccc1	i
CC(C)(C)c1ccc(C(=O)Nc2ccc(F)c(Cl)c2)cc1	i
Cc1cc(Br)ccc1SCC(=O)OCC(=O)Nc1ccccc1OC(F)F	i
COc1cc(NC(=O)Cn2c(-c3ccc(F)cc3)nc(C)c(CCO)c2=O)cc(OC)c1OC	i
COc1cccc(-c2ncc(CNC(=O)C3NCCc4[nH]cnc43)s2)c1 (centres undefined)	20µM*
CN(C)C[C@@H]1CN(S(C)(=O)=O)C[C@H]1NC(=O)c1c[nH]c2ccccc12	i
CCn1c(CO)nnc1C1CC(NC(=O)c2nc(-c3ccccc3)[nH]c2C)C1 (centres undefined)	i
Cc1cccc(CN2CCN(C(=O)c3n[nH]c(=O)c4ccccc34)CC2)c1	i
CCN(CC)C(=O)C(=O)c1cn(C)c2ccccc12	i
CN1CCOc2c(C(=O)NCC[S+](C)(=O)[O-])cc(-c3ccccc3F)cc21	35.5µM*
O=C(O)CCCC(=O)N[C@H]1CO[C@H]2[C@@H]1OC[C@@H]2Nc1nccc(-c2ccc(-c3ccccc3)cc2)n1	31.6µM*
CC(=O)Nc1c(-c2ccccc2)c(C)nn1-c1ccc(C(=O)N2CCN(C3CCCCC3)CC2)cc1	i
CN(C)c1cccc(C(=O)NCC2CCN(c3cc(-c4ccc(F)cc4)[nH]n3)CC2)c1	20µM*
Cc1cccc(C(=O)N[C@@H]2CN(Cc3cccnc3)C[C@H]2CN(C)C)c1	i
Cc1cc(Cl)ccc1-c1ccccc1C=O	i
Cc1c(Br)cnn1CCc1nnc(Nc2ccn(Cc3ccccc3Cl)n2)s1	i
COC(=O)[C@H]1CCCN1C(=O)[C@@H]1[C@@H](NC(=O)Nc2ccc(F)cc2F)CCN1C(=O)c1cccn1C	i
O=C(NCc1nnc2ccc(-c3ccccc3)nn12)c1ccco1	28.2µM*
CCC1CCCCN1C(=O)C1=CC(c2ccc(C)cc2)=NS(=O)(=O)N1C (centres undefined)	i
NC(=O)c1ccc(CN(C(=O)Cc2cccs2)C2CC2)cc1	i
CC(Cc1ccco1)NC(=O)CCC1CCCO1 (centres undefined)	i
Cn1cnnc1-c1nn(C)c2c1CN(C(=O)c1cc3ccccc3[nH]1)CC2	i
COC(=O)c1ccc2c(c1)N(Cc1ccc(F)cc1Cl)C(=O)c1ccccc1S2(=O)=O	i
SMILES	KDM5B inhibitor
CCOc1nccnc1NC1CCN(C(=O)Cc2cccs2)CC1	31.6µM*
Cc1cn2nc(C(=O)NCCc3cccs3)cc2c(N2CCSCC2)n1	14.1µM*
O=C(N[C@@H]1COCC[C@@H]1OCc1cscn1)c1ccc2c(c1)CCO2	i
Cn1nc(OC(C)(C)C(=O)NCCc2ccccc2)c2cc(CN3CCCC3)ccc21	39.8µM*
CCCC(C)NC(=O)COc1cc2oc(=O)cc(-c3ccccc3)c2cc1Cl (centres undefined)	i
COc1ccccc1C(=O)Nc1ccnn1C1CCN(C(=O)C2CCCO2)CC1 (centres undefined)	i
Cc1cc(C)n(CC(=O)N[C@@H]2CN(Cc3cccnc3)C[C@H]2CN(C)C)n1	i
O=C(CCCn1c(=O)oc2ccccc21)Nc1cccc(-c2nnc3n2CCCCC3)c1	i
CCc1nc2nccc(-c3ccc(Br)s3)n2n1	i
CC(=O)Nc1cccc(-c2ccc3c(n2)CN(Cc2ccccc2)C(=O)CO3)c1	i
CC(C)c1nc2c(c(-c3ccc(O)cc3)n1)CN(C(=O)c1cccc(Cl)c1)CC2	i
Cc1ccc(F)c(NC(=O)c2cc3c(N4CCSCC4)nc(C)cn3n2)c1	31.6µM*
O=C(Cc1c[nH]c2ncc(-c3ccccc3)cc12)NC1CCOCC1	28.2µM*
COCCN1C(=O)c2cccn2CC1CNC(=O)c1cccc(F)c1 (centres undefined)	i
CC(=O)NC1(C)CCN(Cc2cnc(-c3cccc(N(C)C)c3)s2)CC1	i
Cc1ccc(NC(=O)NC(=O)CN(C)c2ccccc2)c(C)c1	i
COc1cc(SC)ccc1C(=O)OCC(=O)NCc1cccs1	i
C[C@H]1[C@@H]2[C@@H](O)C([C@H](C)C(=O)NCc3cccs3)CC[C@@]2(C)CC[C@@H]1NC(=O)Cc1ccccc1 (some centres undefined)	i
COc1cc(Cl)c(C)cc1NC(=O)CN1C(=O)NC(c2ccc(Cl)cc2)C2=C1COC2=O (centres undefined)	i
